Assay outcomes as filed in PubChem.
A selection: hits, their analogues and other compounds. The true share with any hit is near 2%.
STK33 inh – human STK33 kinase inhibition; ADP-Glo luminescence, MBP substrate; inhibition, % at 12.5 µM; 27,000 tested, 0.44% active; in the data active = inhibition above about 20%
Target sequence (Q9BYT3 whole entry, looked up): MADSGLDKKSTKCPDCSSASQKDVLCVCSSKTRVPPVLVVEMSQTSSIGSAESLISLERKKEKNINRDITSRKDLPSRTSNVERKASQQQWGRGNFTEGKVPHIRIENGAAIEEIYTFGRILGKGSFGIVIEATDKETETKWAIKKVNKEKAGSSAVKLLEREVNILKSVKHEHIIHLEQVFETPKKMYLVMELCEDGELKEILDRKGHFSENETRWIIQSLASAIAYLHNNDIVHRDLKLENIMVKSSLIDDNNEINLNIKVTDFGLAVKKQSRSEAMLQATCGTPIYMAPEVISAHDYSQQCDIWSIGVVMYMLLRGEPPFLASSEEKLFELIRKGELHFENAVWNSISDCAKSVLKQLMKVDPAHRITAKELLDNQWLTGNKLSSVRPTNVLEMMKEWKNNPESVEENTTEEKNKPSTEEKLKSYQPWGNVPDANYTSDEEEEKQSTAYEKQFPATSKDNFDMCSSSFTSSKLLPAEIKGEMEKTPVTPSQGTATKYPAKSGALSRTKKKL
mut p53 react – re-activators of the mutant p53 pathway. 28,000 tested, 1.5% active. activation, % at 9.98 µM. SW480 PUMA-promoter luciferase, p53 mutant reactivation; in the data active = activation above about 52%
ID4 binder – ID4 (human) binding | P47928 | small molecule microarray, Flag-ID4 binding, fluorescence F/B | calls only | 31,000 tested, 1.2% active; call rule not given here;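 note: a binder raises fluorescence above local background on the spot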
* hit, by the source's call; i = inactive; . = no result shown; + = active, no number.

SMILES	STK33 inh	mut p53 react	ID4 binder
N#Cc1ccccc1OCCCCSc1ncccn1	-4	102*	i
COc1cc(-c2cc(=O)c3c(O)c(OC)c(OC)c(OC)c3o2)cc(OC)c1OC	2	-18	i
O=C(CCN1C(=O)C2C3c4ccccc4C(c4ccccc43)C2C1=O)Oc1cccc2cccnc12 (centres undefined)	-1	0	i
O=S(=O)(N[C@@H]1CCCN(Cc2cccc(OCCO)c2)C1)c1cccc(F)c1	1	.	+
C=CCNc1nc(N)c(C(=O)Nc2cc(C)on2)s1	6	70*	i
COC(=O)c1cc(O)c(C(=O)c2c(O)cccc2C(=O)O)c(O)c1	94*	.	i
O=C1c2ccccc2C(=O)N1CCN1CCCCC1	5	.	.
CCCc1ccc(-c2cc(C(=O)NCc3cccnc3)c3ccccc3n2)cc1	0	106*	i
C[C@@]12C[C@@H](c3ccoc3)OC(=O)[C@H]1CC[C@@]1(C)C(C(=O)O)=CCC[C@@H]21	3	-1	.
COc1cc(NC(=O)COc2ccccc2Cl)ccc1NC(=O)c1cc2ccccc2o1	7	-31	i
O=C(CCc1ccc(O)cc1)c1c(O)cc(O)cc1O	35*	.	.
O=C(Cn1cnc2scc(-c3ccccc3)c2c1=O)Nc1ccc(F)cc1	0	-13	i
C[C@@H]1CN([C@@H](C)CO)C(=O)Cc2cc(NC(=O)CCCN(C)C)ccc2O[C@@H]1CN(C)C	.	-1	i
O=C1Cc2c([nH]c3ccc([N+](=O)[O-])cc23)-c2ccccc2N1	23*	.	.
Cc1ccc(-c2nnc(N3CCN(C(=O)CSc4nc5ccccc5o4)CC3)c3ccccc23)cc1	1	-18	i
O=C1c2c(O)cc(O)cc2O[C@@H](c2ccc(O)cc2)[C@@H]1O	.	13	.
COc1ccccc1OCC(=O)Nc1oc(-c2ccccc2)c(-c2ccccc2)c1C#N	-3	-13	+
CN1CCN(C(=O)c2nc3ccc(Cl)cc3[nH]2)CC1	.	57*	i
CS(=O)(=O)N(CC(=O)Nc1ccc(Cl)c(C(F)(F)F)c1)c1cccc([N+](=O)[O-])c1	2	-7	i
CCc1ccccc1NC(=O)CN(C)S(=O)(=O)c1c(C)cc(C)cc1C	1	-3	i
C[C@H](CO)N1C[C@H](C)[C@@H](CN(C)Cc2ccc(C(=O)O)cc2)Oc2ccc(NC(=O)CCCN(C)C)cc2C1=O	.	-1	i
CC1(C)CC2/C(CO)=C\C=C[C@@](C)(O)CC[C@]21O (some centres undefined)	.	-6	.
COc1cc(OC)c(NC(=O)CS(=O)(=O)c2ccccc2)cc1Cl	1	6	i
Cc1cc(C)nc(NS(=O)(=O)c2ccc(NC(=O)c3ccc(-c4ccccc4)cc3)cc2)n1	-1	7	i
COc1ccc(-c2coc3cc(OC(C)=O)cc(OC(C)=O)c3c2=O)cc1	.	130*	.
SMILES	STK33 inh	mut p53 react	ID4 binder
CCC(=O)Nc1ccc(Cl)c(NC(=O)COc2ccccc2C)c1	3	107*	i
C=CCN1C(=O)/C(=C2\SC(N3CCCCC3)=NC2=O)c2ccccc21	.	68*	i
Cc1ccc2nc(-c3ccc(NC(=O)COc4ccc([N+](=O)[O-])cc4)cc3)sc2c1	6	70*	i
Cc1ccc(S(=O)(=O)NCCCO)cc1C(=O)O	-1	30	+
O=C(NC1CCN(C(=O)c2c(Cl)cccc2Cl)CC1)C1CCCCC1	1	.	.
O=C(CC1CCOCC1)Nc1ccc(I)cc1	.	63*	i
COc1ccccc1CCNC(=O)c1cc(-c2ccccc2)nc2ccccc12	0	13	i
COc1cccc(C(=O)COc2ccc(NC(=O)c3ccccc3C)cc2)c1	-2	0	i
O=c1cc(-c2ccccc2)oc2cc(O)c(O)c(O)c12	.	-25	.
Cc1cccc(C)c1OCC(=O)Nc1ccc([N+](=O)[O-])cc1O	-3	4	i
Cc1cc(N(CC(=O)NC2CC3CCC2C3)S(C)(=O)=O)ccc1Br (centres undefined)	-1	-12	i
COc1cc2[nH]c(=S)n(CCc3cnc[nH]3)c(=O)c2cc1OC	-3	-11	i
COc1ccc(Cl)cc1NC(=O)CN(c1c(C)cccc1C)S(C)(=O)=O	5	-24	i
COc1ccc(CCNC(=O)[C@@H]2c3ccccc3C(=O)N(Cc3ccccc3OC)[C@H]2c2ccc(CO)cc2)cc1	1	.	.
COC(=O)c1cccc(NC(=O)COc2cc(C)ccc2C)c1	2	19	i
